GALK inh: galactokinase (human) inhibition. P51570. Purified GALK, Kinase-Glo residual ATP luminescence. Potency, µM (highest dose often 57.5 µM), hits mostly inhibitors. 270,000 compounds, 0.007% hits. AID 1868
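Galactose (100 uM) and ATP (35 uM) were turned over by 5 nM GALK for 1 h at RT. Kinase-Glo Plus then converted the remaining ATP into a luminescent signal.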
Coupling enz: counter-screen for Giardia aldolase inhibitors: coupling enzyme system; AID 2472; activity change, negative = inhibition, % at 58.2 µM, hits read low; 290,000 compounds, 0.67% hits; coupling enzyme system counterscreen, AmpLite Red fluorescence; in the data active means activity change below about -30%
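Coupling enzymes only (glyceraldehyde-3-phosphate) + compound, at 57.5 uM final, 10 min RT; add substrate/coupling/AmpLite Red mix, 20 min RT; fluorescence ex 525/em 598 nm. Actives flag coupling-system interference.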
USP2a block: inhibitors of human ubiquitin-specific protease USP2a. O75604. USP2 core, Ub-CHOP2 coupled fluorogenic reporter, 485/531. Potency, µM (series often up to 38.3 µM), usual class: inhibitors. 330,000 compounds, 0.01% hits
Target sequence (O75604 whole entry, looked up): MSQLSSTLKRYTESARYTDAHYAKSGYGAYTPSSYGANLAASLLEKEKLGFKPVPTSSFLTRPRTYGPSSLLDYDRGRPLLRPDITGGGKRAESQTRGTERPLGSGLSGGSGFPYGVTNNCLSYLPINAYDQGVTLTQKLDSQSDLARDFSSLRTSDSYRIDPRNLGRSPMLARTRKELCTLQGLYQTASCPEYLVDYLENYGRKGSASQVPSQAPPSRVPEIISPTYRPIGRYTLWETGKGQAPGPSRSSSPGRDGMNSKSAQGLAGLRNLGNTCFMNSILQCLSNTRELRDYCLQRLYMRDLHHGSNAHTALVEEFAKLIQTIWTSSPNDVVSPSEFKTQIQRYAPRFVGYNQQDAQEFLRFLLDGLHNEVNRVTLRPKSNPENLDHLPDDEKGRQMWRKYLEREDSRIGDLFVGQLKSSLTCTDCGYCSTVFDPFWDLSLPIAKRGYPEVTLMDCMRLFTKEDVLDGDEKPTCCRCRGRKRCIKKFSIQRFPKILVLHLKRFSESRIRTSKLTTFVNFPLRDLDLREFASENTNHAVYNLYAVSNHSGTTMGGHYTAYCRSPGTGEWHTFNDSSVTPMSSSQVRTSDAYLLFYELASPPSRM
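Deubiquitinase activity read as fluorescence (485/531 nm) after Ub-CHOP2 cleavage activates the enterokinase reporter on its substrate; USP2 core 10nM, Ub-CHOP2 and substrate 25nM each, 30min compound preincubation then 60min RT; data normalized to NEM, curves fitted.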
USP1 inh: USP1/UAF1 (human) deubiquitinase inhibition; O94782; recombinant USP1/UAF1, Ub-Rhodamine cleavage fluorescence; Potency, µM (top dose mostly 57.1 µM), actives largely listed as inhibitors; 390,000 compounds, 0.23% hits; further: nearly all actives have a fitted effect of over 60% in size
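USP1/UAF1 complex (1 nM) preincubated 15 min at room temperature with compound, then Ub-Rho substrate (150 nM final) added. Kinetic fluorescence at 480/540 nm over 6 reads at 60 s intervals; 50 mM HEPES pH 7.8, 0.5 mM EDTA, 0.1 mg/ml BSA, 1 mM TCEP, 0.01% Tween-20.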
PI4K2A block: blocks human PI4K2A kinase activity; Q9BTU6; purified PI4K2A, ADP-Glo luminescence, 1 h; active compounds read low; activity change, negative = inhibition, % at 76.9 µM; 420,000 compounds, 0.13% hits; in the data active means activity change below about -50%; inconclusive means mostly about -30% to -49%
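PI4K2A activity was measured by ADP-Glo luminescence: enzyme (4 ug/mL stock) and phosphatidylinositol (1.2 mM stock) in Tris pH 7.5/MgCl2/EGTA/Triton X-100 buffer were reacted with ATP (300 microM stock) for one hour at ambient temperature.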
Eya2 phos inh: blocks the phosphatase activity of human Eya2; 330,000 compounds, 0.006% hits; AID 488837; Potency, µM (doses to about 76.9 µM), usual class: inhibitors; recombinant Eya2, OMFP fluorescence dephosphorylation (OMFP is methylfluorescein phosphate); O00167
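Eya2 protein (added as 0.2 uM solution) was preincubated with compound for 10 min at ambient temperature in 50 mM HEPES pH 7.5, 50 mM NaCl, 5 uM MgCl2, 0.05% BSA, 1 mM DTT. OMFP (added at 50 uM) then reacted 10 min; fluorescence read at 485/525 nm.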
Each line names hits and unclear results; the compound was inactive in the other large screens; ! = not confirmed by another sample. Rows were chosen to be rich in hits. Some 0.71% of all compounds tested hit in one or more screens of this group. Unless noted, the call rests on the fitted dose curve; in most records, active means well fitted curve in the direction sought with a large enough effect; inconclusive means small, poorly fitted or top-dose-only effect, or another doubt; inactive means no such curve, though single readings can be large; an effect the other way counts as inactive or inconclusive.

C/C(=C\C(=S)Nc1ccccc1)Nc1ccc2ccccc2c1	Coupling enz -37 (no result: GALK inh)
CC(C(=O)O)c1ccc(/C=C2\CCCCC2=O)cc1 (centres undefined)	none (no result: GALK inh, Coupling enz, USP2a block, USP1 inh, Eya2 phos inh)
Cc1ccc(Cl)cc1NC1=C/C(=N\S(=O)(=O)c2cccs2)c2ccccc2C1=O	Coupling enz -46, USP1 inh 3.2µM, PI4K2A block inconclusive
COc1cc2c(cc1OC)C1O[C@](c3ccsc3)(C2)Oc2cc(-c3ccccc3)oc(=O)c21	none (no result: GALK inh, USP1 inh, PI4K2A block)
COc1ccc(OC)c(/C=c2\sc3nc(-c4cccs4)nn3c2=O)c1	USP1 inh 32µM
OCC[n+]1ccc(/C=C/c2c[nH]c3ccccc23)cc1	Coupling enz -48, USP2a block inconclusive, USP1 inh 28µM, Eya2 phos inh inconclusive
Cc1ccc(NC2=C/C(=N\S(=O)(=O)c3cccs3)c3ccccc3C2=O)c(C)c1	USP1 inh 2µM, PI4K2A block inconclusive
CCCC(=O)C1=C(O)C(C(=O)OC)C(C)(C)CC1=Nc1ccc(N)cc1 (centres undefined)	none
Cc1ccccc1N(C)C(=O)C1CCCN1S(=O)(=O)c1cccc2cccnc12 (centres undefined)	none (no result: GALK inh, Coupling enz, USP2a block, USP1 inh, Eya2 phos inh)
COC(=O)C1=C(C)OC(N)=C(C#N)C1c1cc(OC)c(OCC(N)=O)cc1Cl (centres undefined)	Coupling enz -30
O=C(CSc1nc2ccc(N3CCOCC3)cc2c(=O)n1CCc1ccccc1)NCC1CCCO1 (centres undefined)	Coupling enz -31
Cc1nc(-[n+]2nc(-c3ccncc3)nn2-c2ccccc2)sc1C	PI4K2A block -73 (no result: GALK inh, Coupling enz, USP2a block, USP1 inh, Eya2 phos inh)
CC1(C)O[C@@H]2[C@H](O1)[C@@H](CO)O[C@H]2n1cnc2c(N)ncnc21	USP1 inh inconclusive, PI4K2A block -52 (no result: GALK inh, Coupling enz)
CC(=O)OC[C@H]1O[C@@H](O/N=C(\C)CCN2CCc3nc(-c4ccccc4)c(-c4ccccc4)cc3C2)[C@H](OC(C)=O)[C@@H](OC(C)=O)[C@H]1OC(C)=O	none (no result: GALK inh, USP2a block, USP1 inh, PI4K2A block, Eya2 phos inh)
CCN(CC)C(=O)Cn1c(=O)n(CCc2ccccc2)c(=O)c2ccccc21	none (no result: GALK inh, Coupling enz, USP2a block, Eya2 phos inh)
Nc1ncnc2c1ncn2C1OC(CO)C2OC21 (centres undefined)	none (no result: GALK inh, Coupling enz, USP2a block, USP1 inh, Eya2 phos inh)
CCOc1ncc(F)c(=O)[nH]1	none (no result: GALK inh, Coupling enz, USP2a block, USP1 inh, Eya2 phos inh)
CCOC(=O)CSc1nc2ccc(N3CCOCC3)cc2c(=O)n1Cc1ccccc1	Coupling enz -32
COc1ccc(CNc2ccncc2)c(OC)c1OC	none (no result: GALK inh, Coupling enz, USP2a block, Eya2 phos inh)
O[C@H](COc1ccccc1)CN1CCC(C(O)(c2ccccc2)c2ccccc2)CC1	none (no result: GALK inh, Coupling enz, USP2a block, USP1 inh, Eya2 phos inh)
COC(=O)C/C=C\[C@@H](C)[C@@H](/C=N\O[C@@H](C)c1cc(-c2c(C)cc(C)cc2C)no1)OC	none (no result: GALK inh, USP2a block, USP1 inh, PI4K2A block, Eya2 phos inh)
COCCNC(=O)CSc1nc2ccc(N3CCOCC3)cc2c(=O)n1CCc1ccccc1	Coupling enz -44
C(=C\c1ccc2ccccc2n1)/c1ccccc1	PI4K2A block inconclusive
CN(C)Cc1cc(O)c(CN(C)C)cc1O	Coupling enz -32, USP1 inh inconclusive (no result: GALK inh)
O=C(CCn1nnc2ccccc21)N1CCN(c2ccccc2F)CC1	none (no result: GALK inh, Coupling enz, USP2a block, USP1 inh, Eya2 phos inh)
CCCCn1c(SCC(=O)NCCOC)nc2ccc(N3CCOCC3)cc2c1=O	Coupling enz -37
O=C(CNCCC1=CCCCC1)Nc1ccccc1N1CCCCC1	Coupling enz -42
CCn1cc(/C=C/c2cc[n+](C)cc2)c2ccccc21	USP2a block inconclusive, USP1 inh inconclusive, Eya2 phos inh inconclusive
COc1cc(NCc2ccc3nc(N)nc(N)c3c2C)cc(OC)c1OC	Coupling enz -46 (no result: GALK inh, USP2a block, USP1 inh, Eya2 phos inh)
CCN(CC)C(=O)Cn1c(C)c(/C=C/c2cc[n+](C)cc2)c2ccccc21	USP2a block inconclusive, USP1 inh 25µM, Eya2 phos inh inconclusive
Cc1ccncc1C(=O)O	none (no result: GALK inh, USP2a block, USP1 inh, PI4K2A block, Eya2 phos inh)
CC(=O)N1CC[C@@H]2CC(=O)CC[C@@H]21	none (no result: GALK inh, USP2a block, USP1 inh, PI4K2A block, Eya2 phos inh)
Cc1ccc2c(c1)C(N1CCCC1=O)CC(c1ccco1)N2 (centres undefined)	PI4K2A block -62
CCCCC1=CC2=CC(=O)C(C)(OC(=O)CC)C(=O)C2=CN1C(CO)CO (centres undefined)	Coupling enz -42!, USP1 inh inconclusive
CCOc1ccc(N2CC(NC(=O)CCc3ccccc3)CC2=O)cc1 (centres undefined)	none (no result: GALK inh, Coupling enz, USP2a block, Eya2 phos inh)

Screening data (PubChem)
